Laboratory results as given in the supplement of paper PMC11732987, “Enantioselective OTUD7B fragment discovery through chemoproteomics screening and high-throughput optimisation” (Communications Chemistry, 2025).

What was measured:
Experiment in all cases: log2 ratio of Biotin-Ahx-Ub-VS probe labelling (fragment/DMSO); higher = less target engagement (more negative = stronger competition), active = hit call of the paper (q ≤ 0.05, log2 ratio ≤ -1)
Conditions in all cases: compound concentration: 200 uM; treatment time: 3 h
[1] = target: UniProt O00507
Sequence of UniProt O00507 (O00507 whole entry, the tested form may be a part): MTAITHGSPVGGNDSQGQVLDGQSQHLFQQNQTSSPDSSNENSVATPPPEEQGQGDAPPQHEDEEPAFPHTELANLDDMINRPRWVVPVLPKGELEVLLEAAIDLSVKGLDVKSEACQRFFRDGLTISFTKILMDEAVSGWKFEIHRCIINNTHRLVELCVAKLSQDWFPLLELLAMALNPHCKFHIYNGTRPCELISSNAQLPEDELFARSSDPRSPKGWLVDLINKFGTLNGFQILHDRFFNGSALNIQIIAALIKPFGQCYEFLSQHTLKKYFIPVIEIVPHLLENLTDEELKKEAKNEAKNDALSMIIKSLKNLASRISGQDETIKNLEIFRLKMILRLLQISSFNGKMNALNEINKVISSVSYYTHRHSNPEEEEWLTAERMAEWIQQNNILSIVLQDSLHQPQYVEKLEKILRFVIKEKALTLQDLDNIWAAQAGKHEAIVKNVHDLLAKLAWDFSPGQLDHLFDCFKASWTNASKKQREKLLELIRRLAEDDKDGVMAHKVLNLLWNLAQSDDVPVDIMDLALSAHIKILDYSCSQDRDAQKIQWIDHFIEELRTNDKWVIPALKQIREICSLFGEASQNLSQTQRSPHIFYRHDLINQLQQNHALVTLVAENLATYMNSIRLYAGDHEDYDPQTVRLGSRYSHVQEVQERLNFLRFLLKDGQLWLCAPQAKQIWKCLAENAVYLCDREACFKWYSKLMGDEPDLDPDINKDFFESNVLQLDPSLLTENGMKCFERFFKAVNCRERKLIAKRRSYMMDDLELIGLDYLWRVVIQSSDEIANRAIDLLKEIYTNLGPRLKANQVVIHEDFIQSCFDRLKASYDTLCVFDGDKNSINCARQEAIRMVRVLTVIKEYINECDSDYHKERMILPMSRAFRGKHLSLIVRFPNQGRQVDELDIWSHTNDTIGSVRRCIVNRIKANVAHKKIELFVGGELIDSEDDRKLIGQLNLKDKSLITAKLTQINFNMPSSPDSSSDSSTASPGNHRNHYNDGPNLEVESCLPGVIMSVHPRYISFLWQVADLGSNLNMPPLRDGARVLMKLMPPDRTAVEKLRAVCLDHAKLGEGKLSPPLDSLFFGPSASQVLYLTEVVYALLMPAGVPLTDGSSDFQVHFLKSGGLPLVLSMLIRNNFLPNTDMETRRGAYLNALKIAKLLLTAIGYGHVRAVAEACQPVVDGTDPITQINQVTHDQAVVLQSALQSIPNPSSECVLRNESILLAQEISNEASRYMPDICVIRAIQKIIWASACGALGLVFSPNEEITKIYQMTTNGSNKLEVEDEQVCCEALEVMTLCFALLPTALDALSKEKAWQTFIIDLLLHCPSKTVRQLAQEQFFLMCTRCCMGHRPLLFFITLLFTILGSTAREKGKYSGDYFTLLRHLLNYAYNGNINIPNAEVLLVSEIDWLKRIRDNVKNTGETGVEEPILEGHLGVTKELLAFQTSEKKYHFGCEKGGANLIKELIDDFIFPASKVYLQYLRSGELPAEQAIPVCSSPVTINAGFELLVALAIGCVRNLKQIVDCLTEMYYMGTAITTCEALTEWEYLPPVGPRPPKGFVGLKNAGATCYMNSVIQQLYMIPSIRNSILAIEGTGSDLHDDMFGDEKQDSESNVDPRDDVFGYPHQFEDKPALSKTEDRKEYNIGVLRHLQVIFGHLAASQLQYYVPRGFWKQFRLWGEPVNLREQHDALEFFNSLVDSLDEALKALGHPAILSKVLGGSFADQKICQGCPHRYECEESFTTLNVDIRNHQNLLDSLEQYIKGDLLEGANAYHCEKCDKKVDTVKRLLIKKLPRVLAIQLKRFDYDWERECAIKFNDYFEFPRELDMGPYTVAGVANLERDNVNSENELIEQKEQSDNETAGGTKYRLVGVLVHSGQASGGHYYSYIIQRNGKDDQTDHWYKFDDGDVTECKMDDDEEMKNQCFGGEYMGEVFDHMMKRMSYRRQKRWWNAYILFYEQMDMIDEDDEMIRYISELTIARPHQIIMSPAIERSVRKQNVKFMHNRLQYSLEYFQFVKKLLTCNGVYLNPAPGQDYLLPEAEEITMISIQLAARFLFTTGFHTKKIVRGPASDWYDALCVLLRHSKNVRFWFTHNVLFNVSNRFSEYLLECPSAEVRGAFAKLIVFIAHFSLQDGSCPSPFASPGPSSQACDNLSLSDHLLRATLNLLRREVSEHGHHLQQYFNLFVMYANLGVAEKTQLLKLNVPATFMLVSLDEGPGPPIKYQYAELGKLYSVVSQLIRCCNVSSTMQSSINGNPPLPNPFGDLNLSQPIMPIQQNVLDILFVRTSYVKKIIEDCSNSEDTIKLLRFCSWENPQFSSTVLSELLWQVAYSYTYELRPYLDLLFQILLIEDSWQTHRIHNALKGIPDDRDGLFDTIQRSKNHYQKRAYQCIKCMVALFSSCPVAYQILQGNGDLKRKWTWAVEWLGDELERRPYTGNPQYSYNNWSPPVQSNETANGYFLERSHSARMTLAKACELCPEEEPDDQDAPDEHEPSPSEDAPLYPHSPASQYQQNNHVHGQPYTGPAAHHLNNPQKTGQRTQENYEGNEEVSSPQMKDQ
How it was run: (§1)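 Values give the average log2 ratio of fragment to vehicle, assessed by unpaired t-test on global-median-normalised Spectronaut label-free quantities. Proteins needed ≥2 unique peptides. HEK293T lysate (495 µg per sample) was treated in triplicate with fragment at 200 µM or vehicle for 3 h and then with Biotin-Ahx-Ub-VS at 0.5 µM final for 1 h. Labelled DUBs were NeutrAvidin-enriched, digested and run by diaPASEF LC-MS/MS.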

[2] = target: UniProt P51784
Sequence of UniProt P51784 (P51784 whole entry): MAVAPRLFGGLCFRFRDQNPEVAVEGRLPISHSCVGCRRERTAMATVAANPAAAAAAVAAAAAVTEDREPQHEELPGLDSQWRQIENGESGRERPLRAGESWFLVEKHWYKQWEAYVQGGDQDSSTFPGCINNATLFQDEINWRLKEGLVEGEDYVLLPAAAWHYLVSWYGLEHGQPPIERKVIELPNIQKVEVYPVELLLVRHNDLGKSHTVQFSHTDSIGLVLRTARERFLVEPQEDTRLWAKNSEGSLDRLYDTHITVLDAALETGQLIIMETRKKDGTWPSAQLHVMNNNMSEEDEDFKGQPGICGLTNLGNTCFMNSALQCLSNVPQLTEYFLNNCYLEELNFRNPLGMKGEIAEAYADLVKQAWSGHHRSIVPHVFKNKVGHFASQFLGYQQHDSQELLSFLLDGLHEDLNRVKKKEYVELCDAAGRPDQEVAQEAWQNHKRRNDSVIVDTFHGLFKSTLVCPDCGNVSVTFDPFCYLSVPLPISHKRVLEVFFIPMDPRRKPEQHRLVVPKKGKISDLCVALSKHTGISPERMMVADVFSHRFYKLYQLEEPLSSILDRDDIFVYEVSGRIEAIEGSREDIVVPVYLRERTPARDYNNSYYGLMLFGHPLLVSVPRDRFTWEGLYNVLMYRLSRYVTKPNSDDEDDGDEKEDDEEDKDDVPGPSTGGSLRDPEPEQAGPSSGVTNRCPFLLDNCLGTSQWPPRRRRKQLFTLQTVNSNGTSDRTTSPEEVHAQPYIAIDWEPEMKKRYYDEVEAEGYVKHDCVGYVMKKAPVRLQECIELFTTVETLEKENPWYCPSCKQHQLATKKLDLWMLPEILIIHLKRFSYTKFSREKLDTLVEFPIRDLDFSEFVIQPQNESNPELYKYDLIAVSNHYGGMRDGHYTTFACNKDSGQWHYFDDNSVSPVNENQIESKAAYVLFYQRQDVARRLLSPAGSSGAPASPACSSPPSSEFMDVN
How it was run: as §1

[3] = target: T1, UniProt Q5T2D3
T1 sequence (whole entry): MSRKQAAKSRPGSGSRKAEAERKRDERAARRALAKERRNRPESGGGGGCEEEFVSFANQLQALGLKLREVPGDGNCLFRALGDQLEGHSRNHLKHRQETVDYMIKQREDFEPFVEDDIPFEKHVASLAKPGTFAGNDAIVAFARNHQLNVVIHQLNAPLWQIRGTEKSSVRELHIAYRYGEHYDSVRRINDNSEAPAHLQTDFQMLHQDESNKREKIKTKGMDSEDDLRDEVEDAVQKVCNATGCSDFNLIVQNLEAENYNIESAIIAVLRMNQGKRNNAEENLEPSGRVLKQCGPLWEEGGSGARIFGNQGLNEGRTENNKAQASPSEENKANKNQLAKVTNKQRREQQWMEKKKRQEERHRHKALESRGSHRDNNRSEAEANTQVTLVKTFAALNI
How it was run: as §1

[4] = target: T2, UniProt Q8TE49
T2 sequence (whole entry): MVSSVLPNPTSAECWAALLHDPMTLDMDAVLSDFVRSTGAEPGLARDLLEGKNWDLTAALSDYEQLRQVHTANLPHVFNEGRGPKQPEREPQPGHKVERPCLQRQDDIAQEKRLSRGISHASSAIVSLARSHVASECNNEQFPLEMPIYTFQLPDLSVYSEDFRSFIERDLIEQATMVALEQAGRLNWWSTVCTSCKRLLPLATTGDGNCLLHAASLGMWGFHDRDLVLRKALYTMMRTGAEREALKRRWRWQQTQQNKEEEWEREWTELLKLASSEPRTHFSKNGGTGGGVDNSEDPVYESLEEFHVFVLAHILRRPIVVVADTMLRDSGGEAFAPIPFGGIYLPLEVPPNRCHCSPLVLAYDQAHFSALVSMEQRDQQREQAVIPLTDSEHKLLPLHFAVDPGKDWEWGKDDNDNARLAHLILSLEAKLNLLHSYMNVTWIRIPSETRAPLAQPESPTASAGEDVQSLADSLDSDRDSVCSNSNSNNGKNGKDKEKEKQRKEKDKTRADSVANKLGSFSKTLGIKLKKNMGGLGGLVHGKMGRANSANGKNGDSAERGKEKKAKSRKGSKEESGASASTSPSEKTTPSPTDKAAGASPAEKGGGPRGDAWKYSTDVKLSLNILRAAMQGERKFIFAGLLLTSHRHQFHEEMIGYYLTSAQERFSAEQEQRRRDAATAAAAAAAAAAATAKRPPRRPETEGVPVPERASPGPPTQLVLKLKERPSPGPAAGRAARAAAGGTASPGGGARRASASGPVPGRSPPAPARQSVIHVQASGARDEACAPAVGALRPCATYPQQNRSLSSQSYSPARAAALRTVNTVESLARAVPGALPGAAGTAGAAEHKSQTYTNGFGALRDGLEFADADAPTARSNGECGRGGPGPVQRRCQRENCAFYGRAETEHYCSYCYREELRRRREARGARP
How it was run: as §1

[5] = target: T3, UniProt Q9P2H5
T3 sequence (whole entry): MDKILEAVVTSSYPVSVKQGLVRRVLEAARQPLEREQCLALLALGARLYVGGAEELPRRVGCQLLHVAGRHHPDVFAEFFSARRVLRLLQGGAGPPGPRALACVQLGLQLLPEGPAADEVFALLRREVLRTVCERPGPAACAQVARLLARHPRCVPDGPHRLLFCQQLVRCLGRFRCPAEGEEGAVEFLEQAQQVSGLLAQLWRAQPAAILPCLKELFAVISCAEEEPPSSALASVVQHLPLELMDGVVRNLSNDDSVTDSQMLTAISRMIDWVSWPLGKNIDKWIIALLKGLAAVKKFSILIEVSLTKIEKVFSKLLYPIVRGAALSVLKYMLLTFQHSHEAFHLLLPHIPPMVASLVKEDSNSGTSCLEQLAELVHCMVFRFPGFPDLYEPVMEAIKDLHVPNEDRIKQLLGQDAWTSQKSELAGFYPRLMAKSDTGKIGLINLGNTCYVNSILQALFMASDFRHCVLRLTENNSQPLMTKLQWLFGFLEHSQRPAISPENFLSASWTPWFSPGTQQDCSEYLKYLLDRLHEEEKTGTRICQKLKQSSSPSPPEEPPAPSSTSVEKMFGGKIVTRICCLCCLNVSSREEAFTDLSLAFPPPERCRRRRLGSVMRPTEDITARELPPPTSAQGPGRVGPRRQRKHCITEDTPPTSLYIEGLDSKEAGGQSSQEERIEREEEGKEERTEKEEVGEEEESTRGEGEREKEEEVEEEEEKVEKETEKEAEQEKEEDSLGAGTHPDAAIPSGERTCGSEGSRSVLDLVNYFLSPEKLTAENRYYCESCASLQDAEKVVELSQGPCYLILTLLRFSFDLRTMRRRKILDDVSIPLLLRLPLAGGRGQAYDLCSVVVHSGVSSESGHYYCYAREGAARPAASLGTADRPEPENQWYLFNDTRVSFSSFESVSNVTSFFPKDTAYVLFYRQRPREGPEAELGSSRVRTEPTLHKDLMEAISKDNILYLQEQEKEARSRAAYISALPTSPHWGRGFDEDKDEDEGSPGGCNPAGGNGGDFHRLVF
How it was run: as §1

[6] = target: T4, UniProt Q9UGI0
T4 sequence (whole entry): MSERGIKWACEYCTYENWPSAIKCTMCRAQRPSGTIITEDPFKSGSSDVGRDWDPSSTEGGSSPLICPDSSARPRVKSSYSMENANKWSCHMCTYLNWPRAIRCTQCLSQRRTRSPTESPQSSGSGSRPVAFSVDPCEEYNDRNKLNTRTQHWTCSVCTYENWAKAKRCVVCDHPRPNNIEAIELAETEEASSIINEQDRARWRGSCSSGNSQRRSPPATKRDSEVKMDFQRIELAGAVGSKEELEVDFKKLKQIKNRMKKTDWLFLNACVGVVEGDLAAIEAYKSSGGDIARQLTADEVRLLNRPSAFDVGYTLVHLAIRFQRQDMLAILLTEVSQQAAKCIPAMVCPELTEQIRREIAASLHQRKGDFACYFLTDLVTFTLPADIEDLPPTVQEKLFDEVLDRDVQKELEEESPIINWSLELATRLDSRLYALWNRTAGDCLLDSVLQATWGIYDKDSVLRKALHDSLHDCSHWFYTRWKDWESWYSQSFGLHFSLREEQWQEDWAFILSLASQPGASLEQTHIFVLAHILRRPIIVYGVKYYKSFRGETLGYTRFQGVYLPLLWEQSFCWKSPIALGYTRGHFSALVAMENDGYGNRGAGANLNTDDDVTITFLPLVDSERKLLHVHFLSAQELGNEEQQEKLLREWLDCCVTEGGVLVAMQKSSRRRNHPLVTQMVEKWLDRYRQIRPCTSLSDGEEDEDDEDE
How it was run: as §1

[7] = target: T5, YOD1 (UniProt Q5VVQ6)
T5 sequence (whole entry): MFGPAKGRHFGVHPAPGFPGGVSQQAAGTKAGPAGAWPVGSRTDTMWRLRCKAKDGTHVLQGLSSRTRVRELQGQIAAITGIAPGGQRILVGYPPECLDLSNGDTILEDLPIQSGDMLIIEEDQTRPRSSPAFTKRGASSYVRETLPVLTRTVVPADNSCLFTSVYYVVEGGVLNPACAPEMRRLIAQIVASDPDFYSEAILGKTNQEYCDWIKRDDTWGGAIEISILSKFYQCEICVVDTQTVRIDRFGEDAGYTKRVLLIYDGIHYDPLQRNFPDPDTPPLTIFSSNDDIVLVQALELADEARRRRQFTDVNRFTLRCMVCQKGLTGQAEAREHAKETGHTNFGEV
How it was run: as §1

Measured: log2 ratio of Biotin-Ahx-Ub-VS probe labelling

Cc1ccc(N(C(=O)CCl)C2C=CS(=O)(=O)C2)cc1 (stereo not given)
inactive: [1] 0.428 | [2] 0.0438 | [3] 0.136 | [4] -0.0818 | [5] -0.196 | [6] -0.0234 | [7] 0.412

O=C(CCl)N(C1CCCC1)C1CCS(=O)(=O)C1 (stereo not given)
inactive: [1] 0.335 | [2] -0.112 | [3] -0.128 | [4] -0.372 | [5] -0.386 | [6] -0.121 | [7] 0.15

O=C(CCl)Nc1ccc(F)cc1F
inactive: [1] -0.387 | [2] 0.0319 | [3] -0.334 | [4] -0.55 | [5] -0.199 | [6] -0.962 | [7] -0.107

O=C(CCl)N1CCC(O)(Cc2ccc(F)cc2)C1 (stereo not given)
inactive: [1] -0.253 | [2] 0.313 | [3] -0.16 | [4] -0.0913 | [5] 0.0413 | [6] -0.196 | [7] 0.2

C/C(=C\CNC(=O)CCl)c1cnn(C)c1.Cl
inactive: [1] -0.224 | [2] -0.391 | [3] -0.0109 | [4] -0.499 | [5] -0.465 | [6] -0.0207 | [7] -0.155
